An excerpt weighted towards active compounds, which were near 10% of everything screened.
Mm-Cpn inhibitor: blocks the Methanococcus maripaludis chaperonin Mm-Cpn. purified Mm-Cpn ATPase, ADP Transcreener TR-FRET. Potency, µM (titrated, usually from 76.9 µM), for the others: at the top dose activity, negative = inhibition, hits mostly inhibitors. 330,000 compounds, 0.031% hits. AID 504842; note: potency is the fitted concentration of half-maximal effect; nearly all actives have a fitted effect of over 80% in size
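Eu-cryptate anti-ADP/ADP-d2 competition gives a ratio inversely related to ADP. Enzyme at 25 nM was pre-exposed to compound for 10 min, then given 10 uM ATP for 30 min, 37°C throughout.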
VDR inhibitor: blocks the human vitamin D receptor | 400,000 compounds, 0.93% hits | VDR-SRC2-3 peptide fluorescence polarization, 2 h | Potency, µM, for the others: max response, negative = inhibition, actives largely listed as inhibitors | AID 504847; note: potency is the fitted concentration of half-maximal effect
Target sequence (P11473 whole entry, looked up): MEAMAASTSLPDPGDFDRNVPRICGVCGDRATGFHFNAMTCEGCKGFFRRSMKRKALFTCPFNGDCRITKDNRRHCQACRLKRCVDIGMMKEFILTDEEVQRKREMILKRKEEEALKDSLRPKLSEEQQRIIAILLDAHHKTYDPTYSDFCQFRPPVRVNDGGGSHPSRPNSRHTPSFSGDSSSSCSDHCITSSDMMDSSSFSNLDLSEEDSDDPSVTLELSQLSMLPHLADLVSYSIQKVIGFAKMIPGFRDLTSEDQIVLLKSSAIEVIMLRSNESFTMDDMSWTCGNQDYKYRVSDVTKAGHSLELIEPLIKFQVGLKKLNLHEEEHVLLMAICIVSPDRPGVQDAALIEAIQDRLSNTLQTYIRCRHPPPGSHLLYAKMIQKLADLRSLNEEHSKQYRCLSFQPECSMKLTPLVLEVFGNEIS
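Fluorescence polarization assay of small-molecule disruption of VDR binding to coregulator peptide SRC2-3. Compounds and controls pin-transferred, then read after 2 h incubation at ambient room temperature.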
CCT modulator: cytosolic chaperonin activity modulation. AID 651819. purified chaperonin ATPase assay, HTRF ADP detection, 30 min. activity change, % (concentration not given with the values), hits read low. 360,000 compounds, 0.3% hits; in the data active = activity change below about -30%
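Enzyme 40 or 20 nM (batch-dependent) in Tris pH 7.4/KCl/MgCl2/DTT; cpd 76 uM single point; ATP 10 uM; 30 min 37 °C; Transcreener ADP HTRF detection, 30 min RT; ratio 665/615.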
PLK1 PBD block: blocks phosphopeptide binding to human PLK1 polo-box domain | Plk1 PBD binding of FITC phosphopeptide, fluorescence polarization | Potency, µM, without a hit: max response, negative = inhibition, most hits filed as inhibitors | 360,000 compounds, 2.8% hits | AID 720504; note: potency is the fitted concentration of half-maximal effect; series mostly up to about 57 µM; nearly all actives have a fitted effect of over 65% in size
Sfp inh: blocks B. subtilis Sfp PPTase activity | Potency, µM, inactives show largest response in the series, negative = inhibition, most hits filed as inhibitors | Biochemical Sfp PPTase activity, qHTS | 310,000 compounds, 3.5% hits | AID 1490;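 note: the enzyme is Sfp with the accession as filed and its product quenches rhodamine fluorescence; potency is the fitted concentration of half-maximal effect; 0% = enzyme reaction without inhibitor and -100% = no enzyme wells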
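Fluorescence-quenching assay with 15 nM Sfp, 5 uM rhodamine-CoA and 12.5 uM BHQ-2-labelled ybbR peptide in pH 7.6 Hepes/MgCl2 buffer. Enzyme was pre-incubated with compound for 15 min at room temperature. Rate was taken from the 30-min fluorescence change (525/598 nm).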
G9a inh: blocks human histone lysine methyltransferase G9a. G9a H3K9 monomethylation, AlphaScreen, 2 h. Potency, µM (top dose mostly 102 µM), for inactives: top-dose activity, negative = inhibition, actives largely listed as inhibitors. 350,000 compounds, 8.8% hits; note: potency is the fitted concentration of half-maximal effect; nearly all actives have a fitted effect of over 75% in size
Target sequence (Q96KQ7 913-1193 limits assumed): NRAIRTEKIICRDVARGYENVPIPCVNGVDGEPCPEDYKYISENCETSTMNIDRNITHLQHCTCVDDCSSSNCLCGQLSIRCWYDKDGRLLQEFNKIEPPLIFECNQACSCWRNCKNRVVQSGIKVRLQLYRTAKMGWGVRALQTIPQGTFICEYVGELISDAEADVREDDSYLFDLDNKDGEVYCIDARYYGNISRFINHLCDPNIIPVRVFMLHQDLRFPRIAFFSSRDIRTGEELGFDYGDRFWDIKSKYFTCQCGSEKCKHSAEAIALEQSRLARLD
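G9a (20 nM) was preincubated 15 min with compound, then reacted 2 h at room temperature with 500 nM biotin-H3K9 peptide and 20 µM SAM. Monomethyl-H3K9 detected by AlphaScreen using anti-H3K9me1 antibody.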
Active calls of the source: *; ? = inconclusive; · = no result given; ! = not active in a repeat; [ ] = another dose, or the depositor's remark. Unless noted, calls come from the whole dose curve; as a rule, active = well fitted curve in the direction sought with a large enough effect; inconclusive = small, poorly fitted or top-dose-only effect, or another doubt; inactive = no such curve, though single readings can be large; an effect the other way counts as inactive or inconclusive. Unless noted, % is set by controls: 0 for no effect and ±100 for the full control effect.

SMILES	Mm-Cpn inhibitor	VDR inhibitor	CCT modulator	PLK1 PBD block	Sfp inh	G9a inh
CCn1ccnc1CN1CCCC(C(=O)c2cc(F)ccc2OC)C1 (configuration not stated)	2%[15.4 µM]	5%	-3	-9%	?	7.1µM*
CCCCC/C=C\C/C=C\C/C=C\C/C=C\CCCC(=O)OCCN	·	?	·	·	63µM*	?
O=S(=O)(c1ccccc1)N1CCCCC1c1cccnc1 (configuration not stated)	2%	12%	1	1%	19%	4%[12.7 µM]
O=C(N/N=C/c1c(O)n(-c2ccccc2)c(=S)[nH]c1=O)c1ccccc1	2%	9%	4	1%	19%	5%
COc1ccc(N2C(=O)CC(=O)NC2=O)cc1	-3%	1%	2	-10%	?	-42%[59 µM]
O=[N+]([O-])c1ccc(OP(=O)(O)Oc2ccc([N+](=O)[O-])cc2)cc1	·	-17%	-1	6%	·	·
O=C(CCN1CCCCC1)Nc1ccc(Cl)cc1C(=O)c1ccccc1	2%	7%	-2	-5%	7%	-11%[2.33 µM]
CC(c1nc2ccccc2c(=O)[nH]1)N(C)CCOc1ccc(Cl)cc1 (configuration not stated)	1%	-9%	-1	-3%	12%	34%
CC(=O)N1CCN(c2ccc(OC[C@@H]3CO[C@@](Cn4ccnc4)(c4ccc(Cl)cc4Cl)O3)cc2)CC1	·	12%	·	·	13%	?
COc1ccc(CC(=O)Nc2ccc(C#N)c(Cl)c2)cc1S(=O)(=O)N1CCOCC1	2%	10%	-3	4%	50µM*	40µM*
CNc1cc(Cl)c2nonc2c1[N+](=O)[O-]	-4%	35µM*	1	8.4µM*	-26%	25µM*
O=C1OC(c2ccc(O)c(S(=O)(=O)O)c2)(c2ccc(O)c(S(=O)(=O)O)c2)c2c(Br)c(Br)c(Br)c(Br)c21	·	35µM*	·	·	19%	-2%[59 µM]
CCOC(=O)[C@]12Cc3ccccc3[C@H]1N(Cc1ccccc1)C(=O)c1cc(F)c(F)cc12	·	·	-2	?	·	·
CCOC(=O)C1=Nc2ccccc2/C1=C\c1c(O)n(C)c(=O)n(C)c1=O	-3%	?	1	13µM*	-20%	?
CN1C(=O)C(=Cc2ccc(N3CCOCC3)o2)C(=O)N(C)C1=S	-1%	-8%	2	65%	6%	-4%
Oc1c(Br)cc(-c2ccccc2)cc1Br	·	-5%	-1	?	·	·
CCc1ccc(N2C(=O)NC(=O)/C(=C\c3cccn3CCOc3ccc(C(C)C)cc3)C2=O)cc1	2%	?	-3	-7%	5%	7.1µM*
CC(C)NC(=O)N1CCC2(CC1)CCN(C(=O)Oc1ccccc1)CC2	·	-6%	·	·	15%	-19%[12.7 µM]
OCC1CCCN2CCCCC12 (configuration not stated)	·	12%	·	·	15%	28%[59 µM]
C=CCN1C[C@@H](C)N([C@H](c2ccc(C(=O)N(CC)CC)cc2)c2cccc(OC)c2)C[C@@H]1C	·	-7%	·	·	·	?
O=C(Nc1cccc2ncccc12)c1ccccc1Cl	1%	-21%	-3	-4%	-23%	79µM*
C=CC[N+]1(C)CC[C@]23c4c5ccc(O)c4O[C@H]2C(=O)CC[C@@]3(O)[C@H]1C5 (some centres not stated)	-2%	-6%	-1	-24%	·	1.6µM*
Cc1nc2ccccc2n1C1CCN(Cc2nnnn2CCc2ccccc2)CC1	0%	-11%	-2	-2%	-14%	50µM*
FC(F)(F)c1ccc(CN2CCNCC2)cc1	-2%	11%	-3	-37%	16%	?
Cc1nnc2n1-c1sc(CCC(=O)N3CCOCC3)cc1C(c1ccccc1Cl)=NC2	·	·	·	·	17%	·
SMILES	Mm-Cpn inhibitor	VDR inhibitor	CCT modulator	PLK1 PBD block	Sfp inh	G9a inh
CC(Oc1ccc(Cl)cc1Cl)C(=O)Nc1ccc(S(=O)(=O)Nc2cnc3ccccc3n2)cc1 (configuration not stated)	4%	-29%	0	13µM*	-8%	-22%[12.7 µM]
CNCCc1nc(N)n[nH]1	1%	0%	-2	2%	-9%	56µM*
Cc1ccc(/C=C2/C(=O)NC(=O)N(CC3CCCO3)C2=O)s1 (configuration not stated)	-2%	?	-2	6µM*	?	13µM*
CCOC(=O)c1ccc(N=Cc2c(O)n(-c3ccc(OC)cc3)c(=S)[nH]c2=O)cc1	-1%	30%	0	-8%	-28%	-5%[0.501 µM]
COc1ccc(CCNCc2ccc(OC)c(OC)c2OC)cc1	1%	6%	4	-1%	-15%	14µM*
CC1=CC(c2ccccc2)NC(=S)N1 (configuration not stated)	-1%	79µM*	-4	?	?	-4%[59 µM]
O=C1NC(=O)N(c2ccccc2)C(=O)/C1=C/C=C/c1ccco1	-1%	20µM*	2	2.4µM*	32µM*	35µM*
CCCCCCn1c(O)c(C=Nc2ccccc2N2CCOCC2)c(=O)[nH]c1=S	-2%	-19%	-2	13%	11%	-38%
Cc1ccccc1-n1c(O)c(/C=N/Nc2nc3c(c(=O)n(C)c(=O)n3C)n2C)c(=O)[nH]c1=S	0%	-2%	1	-9%	50µM*	?
Cn1c(=O)c2c(nc(N/N=C/c3c(O)n(C4CCCCC4)c(=S)[nH]c3=O)n2C)n(C)c1=O	-5%	?	-1	?	71µM*	22µM*
Cc1ccc(-n2ncc(C(=O)N3CCN(c4ccc(Cl)cc4)CC3)c2C2CCN(C(=O)OC(C)(C)C)CC2)c(C)c1	·	3%	·	·	·	?
C[C@H]1CCCC=CC2C[C@H](O)C[C@@H]2[C@H](O)/C=C\C(=O)O1 (some centres not stated)	·	·	·	·	-1%	·
Cc1ccccc1-c1nn2c(=O)cc(CN3CCN(C(=O)COc4ccccc4Cl)CC3)nc2s1	·	2%	·	·	·	5%[59 µM]
CC(=O)OCC(N)C(=O)c1ccccc1 (configuration not stated)	·	·	·	·	-11%	?
COCCCNC(=O)c1c(N)n(Cc2ccco2)c2nc3ccccc3nc12	-4%	-12%	-2	-12%	13µM*	1%[12.7 µM]
Cc1cc(N2CCCC2)ccc1C=C(C#N)C#N	-2%	?	2	?	12%	18%[59 µM]

Screens deposited in PubChem by National Center for Advancing Translational Sciences (NCATS).
